Legend:
Assay in all cases: PBM binding z-score (relative to random genomic background probes); higher = stronger binding; sequences stand for … in GC…GCGATTGACAGCGTAGAATGAAGG
[1] = system: RARb homodimer (NR concentration 270 nM)
Outline: (§1)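 For binding z-scores, the reference was random background probes on custom Agilent 4×180K protein-binding microarrays. These arrays were incubated 1 h with ligand-free nuclear receptor dimers in PBS pH 7.4, 2% milk, 0.02% Triton X-100, 1 mM DTT, 0.2 mg/mL BSA and 0.4 mg/ml salmon testes DNA. Fluorescence was scanned after antibody detection of each partner (one per run) and regression-normalized.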

[2] = system: RARg:RXRa (NR concentration 270 nM, RXRa partner concentration 90 nM)
Outline: as §1

[3] = system: RARg homodimer (NR concentration 270 nM)
Outline: as §1

[4] = system: RXRa DBDmut IVT, anti-RXR (DBD mutation: RXRa K156A/R161A, NR concentration 90 nM)
Outline: as §1

[5] = system: RXRa homodimer (NR concentration 180 nM)
Outline: as §1

[6] = system: THRa:RXRa (NR concentration 90 nM, RXRa partner concentration 90 nM)
Outline: as §1

[7] = system: THRa homodimer (NR concentration 90 nM)
Outline: as §1

[8] = system: VDR homodimer (NR concentration 270 nM)
Outline: as §1

| Sequence | PBM binding z-score [1] | PBM binding z-score [2] | PBM binding z-score [3] | PBM binding z-score [4] | PBM binding z-score [5] | PBM binding z-score [6] | PBM binding z-score [7] | PBM binding z-score [8] |
| --- | --- | --- | --- | --- | --- | --- | --- | --- |
| CCTCGGAGGACAACAGGAGGTCACAGCTGCCAGA | 4.25 | 4.52 | 3.89 | 0.736 | 3.9 | 3.81 | 2.24 | 2.42 |
| CCGACTGGGGCAAGGTGACCATAACGCACAGCCA | 1.11 | 0.469 | 0.934 | -0.745 | 0.419 | 0.718 | 0.18 | -0.459 |
| AATACAGCGTCATCGTAGGCCAGAGTACGCACAG | -0.094 | -0.121 | 0.174 | -0.495 | -0.0638 | 0.55 | -0.659 | -0.00282 |
| CAAGACAGGTGAGAAGGTAACTCAGCCTCGATTA | 0.607 | 0.784 | 0.824 | -0.536 | 0.481 | 0.413 | 0.475 | -0.249 |
| CCTAGTTGGTCTGGAGGTCACACACCGGATATGA | 4.22 | 4.49 | 3.84 | 0.895 | 4.63 | 3.67 | 2.69 | 2.97 |
| AGAACGAGGGCACGCAGAGTTGATAGCAGAGTAG | 1.68 | 2.85 | 2.58 | 2.14 | 1.73 | 1.94 | 0.33 | 1.86 |
| TCTCGGAGGACACGAAAGTTCAGAGCTCGACATC | 3.16 | 2.2 | 3.44 | 1.32 | 1.14 | 2.22 | 0.943 | 2.55 |
| CCAGACAGGTCAAAGGTAACTCAGTCTGGTACGC | 3.43 | 5.62 | 4.75 | 2.47 | 6.86 | 3.06 | 0.0861 | 0.986 |
| CTATCAAGGTGAACAAGGTCGTTGATTACTATTC | 1.7 | 1.76 | 1.54 | 1.5 | 1.7 | 3.12 | 1.85 | 2.72 |
| TCGAGTAGGTGACCAATGGGGCATTCAGCTTTCT | 0.62 | 0.353 | 0.0885 | -0.0137 | 0.185 | -0.147 | -0.979 | -0.776 |
| TTAGCAAGGTGAAGGTCGTTGATCCCTCTGTAGA | 1.68 | 1.09 | 1.04 | -0.172 | 1.53 | 2.03 | 0.432 | 0.356 |
| ACCTCTAGGTAAAGATAGTTCAGTGAATGCAAAT | 0.723 | 0.4 | 0.505 | 0.0276 | 0.0359 | 0.533 | -0.346 | 0.268 |
| ATCTCTAGGTAACCAAGTTCAGTGCATGCCGAAC | 1.69 | 0.735 | 0.952 | 1.12 | 0.814 | 1.62 | 0.968 | 3.1 |
| TCTAGTTGGTCAAAGGTCACATACTCGAAATGCG | 5.18 | 6.93 | 6.01 | 1.65 | 7.86 | 3.89 | 1.76 | 2.75 |
| TCAGACAGGTGAAGGTGACTCAGGTACGCAGTCG | 1.6 | 0.814 | 0.949 | 0.889 | 0.995 | 1.66 | 0.461 | 0.358 |
| ACTAGCAGGCAAAGTTTGGGTCACTCAAACAAAG | 1.61 | 0.87 | 0.559 | -0.386 | 0.711 | 2.14 | 0.949 | 0.233 |
| TGAATGAGGTTATAGATCAGGGAACGTGGCGTCG | 0.339 | 1.36 | 1.02 | 0.491 | 2 | 2.05 | 0.416 | 0.618 |
| ATTACAGGGTCATCGTAGGCCAGAGTACGCACAG | 3.91 | 5.86 | 5.41 | 3.6 | 6.79 | 4.86 | 1.78 | 3.83 |
| GATACAGGCTCAGCTAGAGGCCAGAGTATGGAAA | -0.469 | -0.109 | -0.0931 | -0.906 | -0.529 | -1.13 | -0.801 | -0.924 |

| Sequence | PBM binding z-score [1] | PBM binding z-score [2] | PBM binding z-score [3] | PBM binding z-score [4] | PBM binding z-score [5] | PBM binding z-score [6] | PBM binding z-score [7] | PBM binding z-score [8] |
| --- | --- | --- | --- | --- | --- | --- | --- | --- |
| ACTTACGGGTCAACGAGGCTATAGCACGCGTATA | 3.07 | 5.01 | 4.51 | 2.15 | 5.06 | 3.35 | 0.239 | 1.55 |
| ACAGACAGGTGAGTAAAGGTAACTCAGCTGGACG | 0.365 | 0.666 | 0.622 | -0.605 | 0.915 | 1.67 | -0.828 | -0.485 |
| ATATGTACGTTAAGGGTCATTCAGGTTGGTTCGC | 3.82 | 3.89 | 2.96 | 2.12 | 4.64 | 3.3 | 1.45 | 4.32 |
| ATATGTCGGTTATCGGGTCATTCAGTTTGCGCAT | 2.64 | 2.72 | 2.04 | 1.42 | 2.51 | 3.14 | 2.54 | 3.21 |
| CGAACTAGGTCAAGGATAGTGAATCTCCGCACGC | 3.08 | 3.74 | 4.44 | 1.47 | 2.58 | 2.67 | 1.35 | 0.279 |
| CCTTACGGGTCAAGGTGATAGCACGGGTGGTACG | 3.13 | 4.81 | 4.64 | 0.497 | 5.2 | 2.94 | 0.765 | 0.801 |
| GCTATTAGTTGAAAGGGCAACCGAATGATTCTCG | 2.09 | 1.26 | 1.37 | 0.972 | 1.21 | 0.664 | -0.209 | 0.624 |
| ATCTCTAGGTAAGAGTCAGTTCAGTGAAGAACGC | 0.813 | 0.338 | 0.332 | 0.262 | 0.0582 | 0.853 | 0.649 | 0.916 |
| GCTCGGAGGACAAGCTCAGAGCTTTGTCCGTAGA | -0.256 | -0.416 | 0.0982 | -0.613 | -1.03 | 0.34 | -0.504 | -0.467 |
| CGAACTAGGTCAAGTACAGTGAATCTCCGCACGC | 3.33 | 4.45 | 5.13 | 2 | 3.13 | 3.03 | 1.56 | 1.45 |
| AGTCAAAGTTCGGGACGAGGTAACGTAAAGCACG | 0.989 | 2.06 | 1.49 | 0.847 | 1.07 | 2.89 | 1.13 | 0.532 |
| CCGAGTGGGGCAAGGTTACCATAACGCACAGCCA | 1.3 | 1.07 | 1.2 | -0.421 | 1.3 | 1.53 | 0.265 | 0.121 |
| TCATATGGGTAAATGCTAGGTGAAAGTCCGATCT | 0.561 | 0.294 | -0.0205 | 0.923 | 0.517 | 1.38 | 0.395 | -0.156 |
| CGTCCAAGGTCAGAGAGGTTAGTGAATGCCGAGT | 3.85 | 4.7 | 5.08 | 2.6 | 3.73 | 3.45 | 1.87 | 2.96 |
| TGTCAAAGTTCAAAGCTAACGTAAGTATCCACAC | 3.48 | 5.47 | 5.72 | 4.37 | 4.59 | 1.76 | -0.21 | 3.56 |
| TCGAGTAGGTTAGTGGGGGCATTCAGCCAACATA | 1.75 | 1.55 | 1.14 | 1.36 | 1.34 | 2.29 | 1.16 | 3.31 |
| CGAACTAGGTCATTGACAGGACTGTGAATAGTAA | 2.4 | 3.66 | 4.03 | 2.31 | 2.35 | 2.49 | 0.524 | 0.706 |
| ATCGAAAGGTAGAAGGTGAGTATACCCACCCGAA | 0.237 | 0.633 | 0.664 | -0.929 | 0.752 | 0.231 | -0.265 | -0.279 |
| CAAACTAGGTCAAGAGGTCAAGGTCCGCTTCCCG | 5.98 | 7.92 | 7.98 | 2.28 | 8.06 | 4.25 | 3.13 | 3.74 |

| Sequence | PBM binding z-score [1] | PBM binding z-score [2] | PBM binding z-score [3] | PBM binding z-score [4] | PBM binding z-score [5] | PBM binding z-score [6] | PBM binding z-score [7] | PBM binding z-score [8] |
| --- | --- | --- | --- | --- | --- | --- | --- | --- |
| AATACAGGGTCACTAGGCCAGCGTAGGTACGAAT | 3.58 | 5.12 | 4.78 | 2.81 | 5.29 | 3.48 | 1.43 | 2.28 |
| CCTACTGGGCCAAGGTCAATGATCAGTCAAAGCA | 3.38 | 3.51 | 3.62 | 0.404 | 3.12 | 3.18 | 1.77 | 1.61 |
| TCTAGTTGGTCACGGATGTCACACACGACGGGTA | 1.57 | 1.43 | 1.91 | 0.683 | 1.15 | 0.409 | 0.417 | 0.656 |
| ATCTCTAGGTAACAAGTTCAGTGACAGAGAGGAC | 1.97 | 1.58 | 1.52 | 0.868 | 0.971 | 1.49 | 1.14 | 2.97 |
| AATACAGGGTCACTCGGCCAGAGTAGGTACGAAT | 3.24 | 5.28 | 5.06 | 3.27 | 5.63 | 3.4 | 0.907 | 2.84 |
| CAGCCTAGGTCAGGGGCAGTATAGGAGGAACGTT | 2.99 | 3.27 | 4.18 | -0.191 | 1.91 | 2.37 | 0.948 | 0.103 |
| CCTAGCAGGCCAGGGTTACTCAAGCATTTCGCTT | 0.0028 | -0.0642 | -0.141 | -0.596 | 0.113 | 0.382 | -0.445 | -0.788 |
| CAAACTAGGTCACCGGAAGGTCAAGGTCCGCATG | 5.77 | 8.53 | 7.66 | 2.03 | 6.64 | 4.3 | 3.53 | 3.16 |
| CCGACTGGAGCAAAGGTTACCATACTCAGTACGA | 2.17 | 1.89 | 1.29 | 0.545 | 2.57 | 1.39 | 0.122 | 0.17 |
| ATCTCTAGGTAAGACTCAGTGCAGTGAAGAACGC | 0.192 | 0.0414 | 0.117 | -0.00244 | 0.00631 | 0.285 | 0.26 | 0.24 |
| TCTGGTAGGTCAGTTGGTCAGCTAACGAGCTGCC | 2.92 | 3.09 | 3.99 | 0.902 | 1.37 | 0.644 | 0.0551 | 0.292 |
| AATACAGGGTAATCGTAGGCCAGAGTACGCACAG | 0.578 | 0.923 | 0.637 | -0.324 | 0.61 | 1.34 | -0.13 | 0.508 |
| TCTCGGAGGACACGAATGGTCAGAGCTCGACATC | 0.664 | 0.332 | 1.29 | 0.733 | 0.156 | 1.01 | 0.00528 | -0.606 |
| CAAACTAGGTCAAGCTCAAAGTCGGTTTGTGCCA | 3.34 | 4.06 | 4.98 | 1.53 | 2.55 | 3.2 | 1.34 | 0.374 |
| CAAACTAGGTCACAGAGGTCAAAGTCCGTGCGTA | 5.8 | 7.58 | 7.69 | 3.5 | 8.16 | 4.79 | 3.15 | 7.24 |
| GCTCGGAGTACAAGGTCAGAGCTTTGTCCGTAGA | 2.65 | 2.42 | 2.48 | 1.1 | 2.11 | 2.63 | 1.23 | 0.858 |
| GCGACTGGGGCAAAGCATGTTACCATAAGGTTGG | 0.192 | 0.235 | 0.278 | 0.0488 | 0.0784 | 0.269 | -0.43 | -0.625 |
| CTTACTGGGCCACGAAAGGTCATTGATTCAGTGA | 4.85 | 5.14 | 4.77 | 1.19 | 5.84 | 4.12 | 1.15 | 1.78 |
